In assay [1] the target is Aldehyde dehydrogenase, mitochondrial (Homo sapiens) (UniProt P05091). As to the kind of experiment: qHTS for Inhibitors of the Aldehyde Dehydrogenase Family (ALDH2) Primary screen (AID 2061308). Further: nearly all actives have a fitted effect of over 55% in size. For orientation: In qHTS, concentration-response curves come from the screen itself.
Assay [2] has as its target Retinaldehyde dehydrogenase 3 (Homo sapiens) (UniProt P47895). As to the kind of experiment: qHTS for Inhibitors of the Aldehyde Dehydrogenase Family (ALDH1A3) Primary screen (AID 2061315).

We go through 45 compounds from PubChem BioAssay (NCATS).

Inconclusive results are not listed. A call without a number means that no potency is given here. Active and inactive are the calls of the source. The call rests on the fitted dose curve; in most records, active means well fitted curve in the direction sought with a large enough effect; inconclusive means small, poorly fitted or top-dose-only effect, or another doubt; inactive means no such curve, though single readings can be large; an effect the other way counts as inactive or inconclusive.

In the case of `Cc1ccc(-c2ccc(=O)n(CC(=O)N(C)C(C)C(C)C)n2)cc1` (stereo not given), the Potency result in assay [1] and in assay [2] was “inactive” each time.
Consider `CN(C)CCCCC(=O)Nc1ccc(NC(=S)NC(=O)c2ccc(C(C)(C)C)cc2)cc1`, for which the Potency entry in assay [1] and in assay [2] was “inactive” in each case.
`O=C1CCCC2=C1C(c1[nH]ncc1Cl)NC(=NCCc1ccccc1)N2` (stereo not given): the Potency entry in assay [1] and in assay [2] was “inactive” in each case.
Regarding `Cc1cc(NS(=O)(=O)c2ccc(NC(=O)Cc3ccc4ccccc4c3)cc2)no1`, the Potency entry in assay [1] and in assay [2] was “inactive” in each case.
With `COc1ccc(-c2nnc3n2N=C(c2c(OC)cccc2OC)CS3)cc1OC`, the Potency result in assay [1] and in assay [2] was “inactive” each time.
Consider `COc1cc(O)c(C(CC(=O)N2CCCC(COc3ccc(F)cc3)C2)c2ccc3c(c2)OCO3)c(OC)c1` (stereo not given), for which the Potency result in assay [1] and in assay [2] was “inactive” in each case.
`CN1[C@@H]2CC[C@H]1CC(OC(c1ccccc1)c1ccccc1)C2` (stereo not given in full): the Potency entry in assay [1] and in assay [2] was “inactive” each time.
With `CC(C)(C)OC(=O)Cc1nnc(-c2nc3ccccc3[nH]2)s1`, the Potency result in assay [1] and in assay [2] was “inactive” in each case.
In the case of `O=C(OCC#CCSc1nnc(-c2cccc3ccccc23)o1)c1ccccc1F`, the Potency entry in assay [1] and in assay [2] was “inactive” each time.
With `Cc1cccc(-n2cnc3cc(C(=O)N4CCC(Cc5ccccc5)CC4)ccc32)c1`, the Potency result in assay [1] and in assay [2] was “inactive” throughout.
As to `CC(=O)Nc1sc2c(c1-c1ccc(F)cc1)CCNC2`, the Potency entry in assay [1] and in assay [2] was “inactive” in each case.
Consider `O=C(O)c1ccc(O)c2ncc(-c3cccc(N4CCOCC4)c3)cc12`, for which the Potency result in assay [1] and in assay [2] was “inactive” in each case.
Regarding `O=C(CNC(=O)c1ccc2n[nH]nc2c1)OC(C(=O)Nc1cc(C(F)(F)F)ccc1Cl)c1ccccc1` (stereo not given), the Potency entry in assay [1] and in assay [2] was “inactive” each time.
With `CNc1oc(-c2ccc3cnccc3c2)nc1C#N`, the Potency entry in assay [1] and in assay [2] was “inactive” in each case.
As to `C=C1C(=O)OC2CC3(C)C(CC12)C(C)=CC(O)C3OC(C)=O` (stereo not given), the Potency entry in assay [1] and in assay [2] was “inactive” each time.
Take `Cc1ccc(OCCn2c(CCNC(=O)Cc3cccc4ccccc34)nc3ccccc32)cc1`: the Potency entry in assay [1] and in assay [2] was “inactive” each time.
As to `CN(C)CCNc1ncnc2ccc(-c3ccc4c(c3)OCO4)cc12`, the Potency entry in assay [1] and in assay [2] was “inactive” each time.
For `Cc1cccc(CNc2ncnc3ccc(-c4ccc5c(c4)OCO5)cc23)c1`, the Potency result in assay [1] and in assay [2] was “inactive” in each case.
`COc1cccc(C2=Nn3c(nnc3-c3ccccc3O)SC2)c1`: the Potency result in assay [1] and in assay [2] was “inactive” throughout.
For the compound `O=C(Nc1nnc(-c2ccncc2)s1)Nc1cccc2ccccc12`, the Potency entry in assay [1] and in assay [2] was “inactive” throughout.
Consider `Cc1ccc(NS(=O)(=O)c2cc3c(cc2/C=C/c2ccccc2)NC(=O)CO3)cc1C`, for which the Potency entry in assay [1] and in assay [2] was “inactive” throughout.
Regarding `Cc1ccccc1-c1csc2ncnc(Sc3nnnn3C)c12`, the Potency result in assay [1] and in assay [2] was “inactive” in each case.
For the compound `CCOC(=O)C1CCN(C(=O)C2(NC(=O)Nc3ccccc3Cl)CC2)CC1`, the Potency result in assay [1] and in assay [2] was “inactive” throughout.
On to `COc1ccccc1C(=O)N1CCc2cc(-c3nc(NC(=O)Cc4ccc5c(c4)OCO5)sc3C)ccc21`, for which the Potency result in assay [1] and in assay [2] was “inactive” throughout.
Take `N#Cc1c(-c2ccc(OCCOCCOCCN)cc2)no[n+]1[O-]`: the Potency entry in assay [1] and in assay [2] was “inactive” in each case.
As to `CCCn1c(-c2ccc(F)cc2)nc2c(NCCN3CCSCC3)nc(C)nc21`, the Potency result in assay [1] and in assay [2] was “inactive” each time.
For `Clc1ccc(CN(CCCNc2ncnc(NCCCc3cnc[nH]3)n2)c2ccc(Br)cn2)cc1Cl`, the Potency entry in assay [1] and in assay [2] was “inactive” each time.
For the compound `Fc1ccc(-c2nc(-c3ccncc3)nc3ccccc23)cc1F`, the Potency result in assay [1] and in assay [2] was “inactive” throughout.
Take `COc1cc(O)c(C(CC(=O)N2CCOCC2)c2ccc(OC)c(OC)c2)c(OC)c1` (stereo not given): the Potency entry in assay [1] and in assay [2] was “inactive” each time.
On to `COc1cccc(-c2ccc(-c3nc4ccccc4c(=O)[nH]3)o2)c1`, for which the Potency entry in assay [1] and in assay [2] was “inactive” each time.
On to `CC(=O)O[C@@H]1CC2C(C)(C)C(=O)C=C[C@]2(C)C2CC[C@@]3(C)[C@H](c4ccoc4)OC(=O)[C@H]4O[C@]43[C@@]21C` (stereo not given in full), for which the Potency result in assay [1] and in assay [2] was “inactive” each time.
As to `O=C(Nc1ccc(-c2nc3ccccc3[nH]2)cc1)c1ccncc1`, the Potency entry in assay [1] and in assay [2] was “inactive” each time.
Regarding `CCCn1c(C)nc2c(NCCCCN(CC)CC)nc(C)nc21`, the Potency result in assay [1] and in assay [2] was “inactive” throughout.
Consider `O=C(Nc1cc(C(F)(F)F)ccc1Cl)C(O)Cc1ccccc1` (stereo not given), for which the Potency result in assay [1] and in assay [2] was “inactive” in each case.
Take `Nc1ncc(S(=O)(=O)N2CCOCC2)s1`: the Potency entry in assay [1] and in assay [2] was “inactive” in each case.
In the case of `CCCCCNc1oc(-c2cccc3ccccc23)nc1C#N`, the Potency result in assay [1] and in assay [2] was “inactive” in each case.
On to `Cc1ccc(OCCn2c(CCNC(=O)c3ccc[nH]3)nc3ccccc32)cc1`, for which the Potency entry in assay [1] and in assay [2] was “inactive” throughout.
Turning to `Cc1cc(-c2nnc3n2CCCCC3)c(C)n1-c1ccncc1`, the Potency result in assay [1] and in assay [2] was “inactive” throughout.
Turning to `Cc1ccc(S(=O)(=O)Nc2cccnc2C(=O)Nc2nc(-c3ccccc3)cs2)cc1`, the Potency result in assay [1] and in assay [2] was “inactive” in each case.
As for `Cc1cc2c(s1)c1cnn(Cc3c(F)cccc3C(F)(F)F)c(=O)c1n2C`, the Potency entry in assay [1] and in assay [2] was “inactive” throughout.
With `Fc1ccc(-c2ccc(CNc3nc(-c4ccccc4C(F)(F)F)nc4ccccc34)cc2)cc1C(F)(F)F`, the Potency entry in assay [1] and in assay [2] was “inactive” in each case.
`COc1ccc(CN(Cc2ccccc2)C(=O)c2ccc(OC)cc2O)cc1`: the Potency result in assay [1] and in assay [2] was “inactive” throughout.
As to `CCOc1ccc(C(=O)Oc2ccc(-c3nc4ccccc4[nH]3)cc2)cc1Cl`, the Potency result in assay [1] and in assay [2] was “inactive” in each case.
As for `S=C(Nc1ccc(Cl)c(Cl)c1)Nc1nnc(-c2ccncc2)o1`, the Potency entry in assay [1] and in assay [2] was “inactive” in each case.
For `O=C(Nc1ccc(Cl)c(Cl)c1)Nc1nnc(Br)s1`, the Potency result in assay [1] and in assay [2] was “inactive” each time.
